Screening data deposited in PubChem BioAssay by National Center for Advancing Translational Sciences (NCATS).
Many of the other results were omitted from the sample, so hits are more common in it than they were.
DT40 TDP1 CPT: qHTS for Inhibitors of human tyrosyl-DNA phosphodiesterase 1 (TDP1): qHTS in cells in presence of CPT; chicken DT40 Tdp1-/-;hTDP1 cells + 20 nM CPT, ATP luminescence, 48 h; Potency, µM (series often up to 46.2 µM), inactives show at the highest dose activity change, negative = growth inhibition, usual class: inhibitors; 420,000 tested, 12% active; also: potency is read from the fitted curve at half-maximal effect; nearly all actives have a fitted effect of over 55% in size
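Cell growth measured by CellTiter-Glo luminescence after a minimum 48 h, 37 C compound exposure with 20 nM CPT in Tdp1-knockout DT40 cells stably expressing hTDP1, seeded 400/well; qHTS titration format.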
IL1B secr inh: qHTS for Inhibitors of Inflammasome Signaling: IL-1-beta AlphaLISA Primary Screen | 360,000 tested, 4.7% active | THP-1 LPS/ATP IL-1B secretion, AlphaLISA, 16 h; stronger effect = lower value | activity change, % at 57.5 µM; in the data active = activity change below about -50%; inconclusive = mostly about -30% to -49%
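Secreted IL-1B measured by AlphaLISA bead assay after 16 h compound exposure of THP-1 cells; compounds (final up to 57.5 uM) added 1 h before LPS (250 ng/mL) and ATP (1.25 mM) stimulation; lower signal means less secretion.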
HT1080 IDH1KD tx: qHTS for induction of synthetic lethality in tumor cells producing 2HG: qHTS for the HT-1080-IDH1KD cell line; HT-1080 IDH1 knockdown viability, ATP luminescence, 48 h; Potency, µM (titrated, usually from 46.1 µM), for the others: at the highest dose activity, negative = toxicity, hits mostly cytotoxic; 360,000 tested, 2% active;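 also: potency is read from the fitted curve at half-maximal effect; 0% = DMSO wells and -100% = cell-free medium wells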
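IDH1KD HT-1080 cells, 750/well, RPMI + 5% FBS; compound pinned after 2 h settling; 48 h, 37 °C; CellTiter-Glo luminescence; % activity normalised to DMSO and no-cell wells; curves fitted, classed by r2 and efficacy.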
12-LOX inh: Primary qHTS assay for inhibitors of human arachidonate 12S-lipoxygenase (ALOX12): Round 2; Polyunsaturated fatty acid lipoxygenase ALOX12 (Homo sapiens), P18054; AID 1671190, 2021; purified 12hLO, xylenol orange hydroperoxide absorbance; Potency, µM (top dose mostly 108 µM), without a hit: top-dose activity change, negative = inhibition, usual class: inhibitors; 580,000 tested, 1.1% active; also: potency is read from the fitted curve at half-maximal effect
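Hydroperoxide product was detected by ferrous iron/xylenol orange as the 573 to 405 nm absorbance ratio. Arachidonic acid at 40 uM (final) was turned over for 30 min at room temperature by 150 nM human 12hLO, pH 7.0 Hepes buffer, after 15 min compound preincubation.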
HT1080NT lethal: qHTS for induction of synthetic lethality in tumor cells producing 2HG: qHTS for the HT-1080-NT fibrosarcoma cell line | 360,000 tested, 1.6% active | Potency, µM (doses to about 46.1 µM), for the others: top-dose activity, negative = less viability, actives largely listed as cytotoxic | AID 686970, 2013 | HT-1080-NT fibrosarcoma viability, CellTiter-Glo ATP luminescence, 48 h;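 also: NT is the 2HG producing partner of a matched IDH1 knockdown line; potency is read from the fitted curve at half-maximal effect; 0% = DMSO-treated cells and -100% = media-only wells without cells; nearly all actives have a fitted effect of over 55% in size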
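Viability of the 2HG-overproducing fibrosarcoma line after 48 hours of compound exposure at 37 degrees C was determined by luminescence with CellTiter-Glo, and concentration-effect curves were then fitted and categorized.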
TDP1 cell noCPT: qHTS for Inhibitors of human tyrosyl-DNA phosphodiesterase 1 (TDP1): qHTS in cells in absence of CPT; 420,000 tested, 15% active; DT40 Tdp1-/- hTDP1 cells, no CPT, ATP luminescence, 48 h; AID 686978, 2013; Potency, µM (doses to about 46.2 µM), inactives show at the highest dose activity change, negative = growth inhibition, most hits filed as inhibitors; also: potency is read from the fitted curve at half-maximal effect; nearly all actives have a fitted effect of over 55% in size
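Seeded 400 DT40-hTDP1 cells/well (vehicle DMSO, no 20 nM CPT); pinned compounds; ≥48 hr at 37 °C; CellTiter-Glo luminescence as viability measure.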
An asterisk follows results filed as active; ? = inconclusive; nt = no result shown; [ ] = remark or other dose. Unless noted, calls follow the shape of the dose curve; as a rule, active = well fitted curve in the direction sought with a large enough effect; inconclusive = small, poorly fitted or top-dose-only effect, or another doubt; inactive = no such curve, though single readings can be large; an effect the other way counts as inactive or inconclusive. Unless noted, % is scaled to controls: 0 for no effect and ±100 for the full control effect.

SMILES	DT40 TDP1 CPT	IL1B secr inh	HT1080 IDH1KD tx	12-LOX inh	HT1080NT lethal	TDP1 cell noCPT
Cc1nn(C)c(Oc2ccc(Cl)cc2)c1C(=O)Nc1ccc(F)cc1F	?	-10	5%	-28%	9%	7.3µM*
[O-]/[N+](=C\c1ccncc1)c1ccc(Br)cc1	8.2µM*	-26	-1%	nt	0%	?
CC(=O)Oc1ccc(N2C(=O)C3C4C=CC(CO)(O4)C3C2=O)cc1 (stereo unspecified)	2.6µM*	-4	0%[9.24 µM]	-14%	-7%	4.6µM*
COc1ccc(-c2noc(N3CCC(C(=O)NCc4ccccc4Cl)CC3)n2)cc1	16µM*	-2	-12%	8%	-9%	26µM*
CCOC(=O)C(CC)(CC)C(=O)/C=C/c1cccc(Br)c1	12µM*	-98*	?	265%	?	18µM*
Cc1cccc(NC(=S)N2CCC(c3nc4ccccc4o3)CC2)c1	?	-6	8%	?	11%	29µM*
Nc1cc(S(=O)(=O)Nc2ccc(Cl)cc2)ccc1N1CCOCC1	7.3µM*	-11	-12%	45µM*	?	5.2µM*
Cc1ccc(NS(=O)(=O)c2c(C)[nH]c(C)c2C(=O)N2CCCC2)cc1	-8%	-11	3%	-5%	11%	2%
S=c1[nH]nc(COc2ccc(Cl)cc2)n1Cc1ccco1	4%	12	-8%	40µM*	-7%	21µM*
CCc1ccc(C(=O)N2CCCC(c3nccn3Cc3ccncc3)C2)s1 (stereo unspecified)	nt	nt	nt	84%	nt	nt
COc1cc(/C=N/Nc2cccc3cccnc23)cc(OC)c1O	?	?	-13%	-26%	-12%	16µM*
COc1ccc(OC)c(-c2csc(NC(=O)Cc3ccccc3)n2)c1	?	-10	?	-10%	?	?
OCCN1CCN(Cc2ccc3c(c2)CN(Cc2cnc(-c4ccccc4)s2)CCO3)CC1	5%	nt	nt	16%	nt	-22%
Cc1ccc(NC(=O)C2CCN(S(=O)(=O)c3cccc4nsnc34)CC2)cc1F	?	nt	nt	-24%	nt	-26%
COc1cc2c(cc1OC)[C@H](C)N(C(=O)c1ccc(F)cc1)CC2	nt	nt	nt	-17%	nt	nt
O=C(c1cccc(Cl)c1)N1CCN(c2ccc3c(c2)C2CC3CCN2C(=O)OCc2ccccc2)CC1 (stereo unspecified)	?	-29	?	?	?	15µM*
C/C(=N\NC(=O)c1c([N+](=O)[O-])c(C)nn1C)c1ccc(NC(=O)C2CCCC2)cc1	0.16µM*	106	0.33µM*	2%	0.46µM*	0.18µM*
CC(=O)N1CC(C)Sc2ccc(S(=O)(=O)NCCc3ccccc3)cc21 (stereo unspecified)	13µM*	53	-16%	-11%	-12%	10µM*
C=CCNC(=O)NC(=O)CN(C)CC#N	nt	nt	nt	-1%	nt	nt
Cn1cnc(S(=O)(=O)N2CCC3(CC2)CC(CC(=O)N2CCCC2)CCO3)c1 (stereo unspecified)	nt	nt	nt	7%	nt	nt
CCOc1cc(/C=C/C(=O)c2ccc(C)cc2)ccc1OCC(=O)N(C)C	18µM*	-105*	?	-22%	-25%	21µM*
